Data taken from PubChem BioAssay AID1671188 (National Center for Advancing Translational Sciences (NCATS), 2021).
In all, about 100,000 compounds went through this assay and about 250 (0.25%) were called active. Not shown: some 7% with an inconclusive outcome. The full list was thinned out, with actives kept by preference. A number with no mark means an inactive call. Calls come from the whole dose curve; as a rule, active = well fitted inhibition curve with a large enough effect; inconclusive = small, poorly fitted or top-dose-only effect; inactive = flat fitted curve, though single readings scatter.

molecular target: Alanine aminotransferase 2 (Homo sapiens) (UniProt Q8TD30); test: Primary qHTS assay for inhibitors of Glutamate pyruvate transaminase 2 (GPT2); details: Recombinant GPT2, coupled pyruvate oxidase/HRP Amplex Red fluorescence; series mostly up to 57.7 µM; activity change, negative = inhibition: at the top concentration; note: nearly all actives have a fitted effect of over 60% in size
Protocol: Assay Provider: Zhenghe John Wang Ph.D.
Case Western Reserve University, Cleveland OH
Glutamate pyruvate transaminase 2 (GPT2) catalyzes the reversible transamination of glutamate and pyruvate to provide a-ketoglutarate and alanine. We have optimized an assay for GPT2 enzymatic activity that couples pyruvate formation to detection of fluorescence using an established pyruvate oxidase/horseradish peroxidase / Amplex Red system.
Screening conditions were 250uM a-KG, 2mM L-alanine, and 10ng/uL GPT2 in […] of solution; 10uL of Amplex reaction mix (outlined below) were added so that final concentrations of Amplex reagents in 50uL were 0.2mM ThPP, 0.2U/mL PO and HRP, and 50uM Amplex.
NOTE: The volume of GPT2 in the system depends on the activity of it. The activity is different every batch. You need to test the activity before the assay. For full plate assay with automation, plate 20uL of GPT2 buffer to pin into, then add 10uL of GPT2 dilution followed immediately by 10uL of substrate dilution. 2 Columns of the plate were devoted to GPT2 buffer ([…] PH7.5, 0.0001% Tween) + 50uM AOA (known GPT2 inhibitor) to serve as a positive control. Complete the assay as normal. Amplex-red buffer: […] PH7.5, 1 mM EDTA, 1 mM MgCl2.
1. Combine a-KG and L-alanine at desired concentrations and incubate for at least 10 minutes at 37C. Stocks of L-alanine and a-KG are diluted in distilled water. However, the stocks were diluted in GPT2 buffer for the assay.
2. Prepare GPT2 dilution at the desired concentration in GPT2 buffer.
3. Plate 40uL of GPT2 dilution with 40uL of substrate dilution and let incubate for 30 minutes at room temperature.
4. Add 20uL of Amplex reaction mix prepared as follows: 1.5uL 200U/mL Horseradish Peroxidase, 200mM Thiamine Pyrophosphate, 200U/mL Pyruvate Oxidase; 7.5uL 10mM Amplex Red; 288uL Amplex Buffer.
5. Incubate for 30 minutes at room temperature in the dark, then image using AM_Amplex_Fluorescence on plate reader nearest the window.
% is set by controls: 0 for no effect and ±100 for the full control effect; potency is the fitted concentration of half-maximal effect.

Alanine aminotransferase 2 (Homo sapiens), sequence (Q8TD30 whole entry, looked up): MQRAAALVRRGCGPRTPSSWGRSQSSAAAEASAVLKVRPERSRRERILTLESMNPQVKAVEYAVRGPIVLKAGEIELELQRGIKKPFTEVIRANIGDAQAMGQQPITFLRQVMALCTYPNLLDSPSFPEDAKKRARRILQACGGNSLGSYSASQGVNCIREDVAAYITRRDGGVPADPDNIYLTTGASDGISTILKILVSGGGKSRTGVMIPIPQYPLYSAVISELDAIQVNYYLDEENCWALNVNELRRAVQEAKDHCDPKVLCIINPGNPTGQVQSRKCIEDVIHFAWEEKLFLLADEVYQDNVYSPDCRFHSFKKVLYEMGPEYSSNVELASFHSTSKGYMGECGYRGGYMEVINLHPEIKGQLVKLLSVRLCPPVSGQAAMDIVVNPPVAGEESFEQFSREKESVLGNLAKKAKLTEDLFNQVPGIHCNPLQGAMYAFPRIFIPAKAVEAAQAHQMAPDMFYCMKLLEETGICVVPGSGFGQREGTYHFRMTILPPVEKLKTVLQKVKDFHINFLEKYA

Row | Structure (SMILES) | outcome | activity change, negative = inhibition | Potency
1 | Cc1ccc(C(=O)Nc2ccc(C(O)[C@H]3COCC(=O)N3Cc3ccccc3F)cc2)cc1 (stereo not given in full) |  | 3.69% | 
2 | O=C(NCc1cccc(Cl)c1)c1ccc2nnc(Cc3ccc(Cl)cc3)n2c1 |  | 1.38% | 
3 | Cc1cc(C)c(C(=O)N2CCOC(Cc3ccc(F)cc3)C2)o1 (stereo not given) |  | 1.05% | 
4 | O=C(c1cc(Cl)ccc1F)N1CCN(c2cc(C(F)(F)F)ncn2)CC1 |  | 2.26% | 
5 | O=C(NCCCc1ccccc1)c1n[nH]c2c1CN(C(=O)C1CC1)CC2 |  | 3.69% | 
6 | CCC(C)Oc1ccccc1CN1CCC(CO)(CN2CCCC2)CC1 (stereo not given) |  | -20.3% | 
7 | CCC1=C(C(=O)OC)C(c2cccc(OC)c2)N2C(CC(=O)N3CCOCC3)=CSC2=N1 (stereo not given) | inactive |  | 
8 | CN(Cc1ccsc1)Cc1nc(C(c2ccccc2)c2ccccc2)no1 | inactive |  | 
9 | O=C(c1ccc(F)cc1)N1CCCC(C(=O)N2CCCC2c2nc3ccncc3[nH]2)C1 (stereo not given) |  | 2.57% | 
10 | O=C(CCn1cnnn1)N1CCC(N2C(=O)C3(CCCC3)C2c2ccccc2)CC1 (stereo not given) | inactive |  | 
11 | COCCN1C(=O)N(CCc2ccccc2)C(=O)C12CCN(C/C=C/c1ccccc1)CC2 | inactive |  | 
12 | COCc1cc(C[C@@H]2C[C@H](NC(=O)Nc3ccccc3)C2(C)C)no1 |  | -3.55% [at 88.5 µM] | 
13 | COc1ccc(CN2CCn3c(nn(-c4ccncc4)c3=O)C2)cc1 | inactive |  | 
14 | CC(=O)N[C@@H]1C=C(C(=O)N[C@H](CC(C)C)C(N)=O)C[C@@H](O)[C@@H]1O |  | -4.69% [at 88.5 µM] | 
15 | COc1ccccc1Nc1ncc2c(n1)CN(C(=O)COc1ccccc1)CCN2 | inactive [at 88.5 µM] |  | 
16 | Cc1ccc2c(C)c(C(=O)N3CCCC3c3nc(C(C)C)no3)oc2c1C (stereo not given) |  | 3.09% | 
17 | COc1cccc(CN(C)C2CCc3nn(C)c(=O)n3CC2)n1 (stereo not given) | inactive |  | 
18 | Cn1cc(CN2CCOC[C@H]2c2ncc(-c3cccc(F)c3)[nH]2)c2ccccc21 | inactive |  | 
19 | O=C1NC2(CCN(Cc3ccc(F)cc3)C2)OCc2ccccc21 (stereo not given) | inactive [at 88.5 µM] |  | 
20 | O=C1NC2(Cc3ccccc31)CN(Cc1ccc(F)cc1)C2 | inactive [at 88.5 µM] |  | 
21 | Cc1ccc(C(=O)N2CCCC(c3nc(-c4ccccc4)no3)CCNC(=O)CC2)cn1 (stereo not given) |  | -3.36% | 
22 | COc1ccc(C(=O)N2CCCC(CO)CCNC(=O)CC2)c(OC)n1 (stereo not given) | inactive |  | 
23 | COc1ccccc1-c1ccc2c(C(=O)NCCc3ccc(Cl)cc3)nn(C)c2n1 |  | -16.6% | 

Row | Structure (SMILES) | outcome | activity change, negative = inhibition | Potency
24 | COC(=O)c1cccc(NC(=S)N[C@H]2CO[C@H]3[C@@H]2OC[C@H]3OC(=O)Nc2ccc(Oc3ccccc3)cc2)c1 | inactive |  | 
25 | COCCC1(NS(C)(=O)=O)CCN(S(=O)(=O)c2ccc3c(c2)OCCO3)CC1 | inactive |  | 
26 | O=C(C1CCC1)N1CCC(n2cnnc2C2CC2)CC1 | inactive |  | 
27 | FC(F)(F)c1ccc(CN2CCn3c(nnc3-c3ccccc3)C2)cc1 | inactive |  | 
28 | COC(=O)CNC(=O)C1CN(c2ccccc2)C(=O)N1 (stereo not given) | inactive [at 88.5 µM] |  | 
29 | O=C(NCc1ccc(Cl)nc1)c1cnn2ncccc12 |  | 0.0904% [at 88.5 µM] | 
30 | O=C(NCc1cccnc1)[C@@H]1C[C@@H](O)CN1C1CCN(C(=O)C2(c3ccccc3)CC2)CC1 | inactive |  | 
31 | CC(=O)Nc1ccc(C2(C(=O)NCc3ccc(Cl)cc3)CCC2)cc1 | inactive |  | 
32 | CC[C@@H]1Cc2cc(O)ccc2C2=C1c1ccc(O)cc1C[C@H]2CC |  |  | 11.2 µM (active)
33 | COCCC1(CO)CCCN(C(=O)c2ccc(S(N)(=O)=O)cc2)C1 (stereo not given) |  | 4.37% | 
34 | COCCOc1ccnc(-c2noc([C@@H]3CCCN3Cc3ccc(Cl)cc3)n2)c1 | inactive [at 88.5 µM] |  | 
35 | CCOc1ccc(CCCC(=O)N2CC[C@@](C)(O)[C@@H](O)C2)cc1C |  | 3.96% | 
36 | c1ccc2c(c1)CNC1(CCN(Cc3cccc4ccccc34)CC1)CO2 | inactive |  | 
37 | O=C(N1CCC(Cc2nc(-c3ccccc3)n[nH]2)C1)C1(c2ccccc2)CC1 (stereo not given) | inactive |  | 
38 | COc1ccc(CC(=O)NC2CCN(Cc3ccc(-c4ccccc4OC)cc3)C2)cc1 (stereo not given) |  | -5.21% | 
39 | Cc1nc([C@H]2CCN(Cc3ccoc3)C[C@H]2NC(=O)C2CC2)n[nH]1 |  | -0.884% | 
40 | COc1ccc(CN2CCN(c3nc4ccccc4o3)CC2CCO)cc1C (stereo not given) |  | -2.15% [at 11.5 µM] | 
41 | Cn1cc(CN2CCCN(C(=O)c3ccco3)CC2)c(-c2ccc(C3CCCCC3)cc2)n1 |  | -7.7% | 
42 | CC(C)(O)CCc1ccc(C(=O)N2CCOc3ccc(Cl)cc3C2)cc1 |  | -18.3% | 
43 | OCC1(CN2CCCC2)CCN(Cc2ccc(OC(F)(F)F)cc2)CC1 |  | -6.92% | 
44 | O=C(NCC1CCCO1)c1csc(N2CCN(c3ccccc3F)CC2)n1 (stereo not given) |  | -18.5% | 
45 | CC(C)(O)CCc1cccc(C(=O)NC2CCN(c3ncccc3C#N)CC2)c1 | inactive |  | 
